# Measurements published in PubChem BioAssay (NCI).
# Compounds without any hit were thinned out: in the full panel of roughly 79,000, 15% have a hit. Values without a mark were called inactive. Calls of active or inactive are those of the source. No stated cut-off is given here; in the data, active means growth inhibition above about 70%; inactive means the rest.
# Assay: NCI Yeast Anticancer Drug Screen. Data for the sgs1 mgt1 strain (AID 161);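 further: 0% = growth of cultures given vehicle only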
# Details: S. cerevisiae sgs1 mgt1 strain, at 50.0 µM, active compounds read high
# Outline: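 Test agents were incubated with a DNA-repair-mutant yeast strain. Growth was then read and compared against vehicle-treated controls.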
row,SMILES,growth inhibition
1,O=C1C=C/C(=N/c2ccc(O)o2)c2ccccc21,20.1%
2,N#CCCCNc1ccccc1,-28.4%
3,Cc1cccc(C(C)(C)C)c1NC(=O)C(=O)C(C(=O)/C=C\c1ccccc1)C1OC(=O)c2ccccc21 (stereo not given),12.3%
4,CC1(C)OCC(Cc2ccc3c(c2)OCO3)CO1,-5.75%
5,CCOC(=O)N1CC(C)N(C(=O)OCC)CC1C (stereo not given),6.7%
6,CCc1ccc(NC(=O)CCC(=O)O)cc1,4.75%
7,Cc1ccc(N=Nc2c(N)ccc3ccccc23)cc1,89.6% (active)
8,CC(C)C1OCC(CO)([N+](=O)[O-])CO1 (stereo not given),-21.8%
9,Cc1c(-c2ccc3c(c2)COC3)sc(N)c1C#N,27.2%
10,COc1cc2c(OC)cc1CSCc1sc(C)c(c1Br)CSC2,4.7%
11,CC(C)c1ccc(OC(=O)Nc2c(Cl)cccc2Cl)cc1,5.95%
12,COc1ccc(NC(=O)COc2ccc(Cl)cc2Cl)cc1,31.4%
13,Cc1ccccc1C(=O)OCC(=O)c1ccc(-c2ccccc2)cc1,-1.35%
14,Nc1n[n+](-c2ccc(Cl)cc2)no1,87.4% (active)
15,CCOC(=O)c1c(-c2ccc([N+](=O)[O-])cc2)c(/C=N\O)n(-c2ccccc2)c1C,3.3%
16,CCCOC(=O)NC(C)C(=O)NC(CCC(=O)NC(CCCC(N)C(=O)O)C(=O)NC(C)C(=O)O)C(=O)O (stereo not given),-37.6%
17,COc1ccc(-c2cc(-c3ccc(Cl)cc3)on2)cc1,-4.55%
18,Cc1cc([N+](=O)[O-])c(C)c(Br)c1C,-37.7%
19,CCOC(=O)c1ccc(OC)c2[nH]c3c(c(=O)c12)C(=O)c1[nH]c2c(OC)ccc(C(=O)OCC)c2c(=O)c1C3=O,-23.2%
20,O=C1C2=C(Nc3ccccc3N2)OC1c1ccc2c(c1)OCO2 (stereo not given),-20.1%

row,SMILES,growth inhibition
1,CC(=O)NNC(=S)N/C=C(\C#N)S(=O)(=O)c1ccc(C)cc1,-35.5%
2,CS(=O)(=O)OCC1C2CCC(CC2)C1COS(C)(=O)=O (stereo not given),10.2%
3,N#C/C(=C\c1c[nH]c2ccccc12)c1ccc([N+](=O)[O-])cc1,5.45%
4,O=C(CC1C(=O)Nc2ccccc2S1=O)Nc1cccc(Cl)c1 (stereo not given),-4.5%
5,NC(=O)Nc1nc(-c2ccccc2)no1,-17%
6,CC(=O)Nc1c(C(N)=O)cnn1-c1ccccc1,17.7%
7,CC1=NC=C(O)c2ccccc2O1,26.8%
8,O=C(O)c1ccc(SSc2ccc(C(=O)O)cn2)nc1,-13.3%
9,CC1(C)C2CCC13CS(=O)(=O)N1O[C@]13C(=O)O2 (stereo not given in full),6.55%
10,CC(=O)Oc1ccccc1C1CCCCC1,-2.5%
11,Nc1nnc(Cc2cccc3ccccc23)o1,-13.1%
12,Nc1nnnn1CCc1ccccc1,-4%
13,O=C(COc1cc(Cl)ccc1Cl)NCc1ccc(Cl)cc1,12.6%
14,CC(NC(=O)N(C)C)NC(=O)N(C)C,-5.15%
15,CC(C)Sc1nc2ccc(NC(=O)/C=C/C(=O)O)cc2s1,4.95%
16,Cn1c(=O)c2c(nc(Br)n2CC(=O)c2ccc([N+](=O)[O-])cc2)n(C)c1=O,22.1%
17,CCCCOC(=O)CNC(=O)c1ccc(C)c(OCc2ccccc2)c1[N+](=O)[O-],6.1%
18,COC(=O)/C=C(\C(=O)OC)c1cc(C)c2cc(C(C)C)ccc(C)c1-2,13%
19,CCOC(=O)c1cnc(SCc2ccccc2)[nH]c1=O,-17.7%
20,CCC(C#N)(c1ccccc1)N(CCc1ccccc1)C(=O)c1ccccc1 (stereo not given),-12.9%
